# Source: PubChem BioAssay AID1159580 (chemical genetic matrix, 2015)
# Where “and” joins values, the source holds several entries; their conditions need not be identical. Equal entries are not always repeated. Out of some 5,500 compounds screened, about 2,000 (36%) were called active. Not shown: some 18% with an inconclusive outcome. The list shows a part of the results. Values without a mark were called inactive. Rule as the data show it: active = normalized growth mostly below about 0.91 (no sharp cut-off); inconclusive = no clear call, values can overlap the other calls; inactive = mostly above about 0.92.
# Experiment: chemical genetic growth profiling, strain panel (AID 1159580);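 also: tested at 20 µM; growth read once vehicle control cultures reached saturation at 30 °C; 1 = growth at the plate median or of vehicle wells; lower values mean less growth of the strain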
# Conditions: growth OD
smiles,measurement,setting,value
COc1cccc(-c2cc(=O)c3cc(OC)ccc3o2)c1,normalized growth,"S. cerevisiae deletion strains, locus YAL013W, strain DEP1, stronger effect = lower value",0.993
same,normalized growth,"S. cerevisiae deletion strains, locus YBR021W, strain FUR4, stronger effect = lower value",0.816 (active)
same,normalized growth,"S. cerevisiae deletion strains, locus YBR229C, strain ROT2, stronger effect = lower value",0.992
same,normalized growth,"S. cerevisiae deletion strains, locus YCL029C, strain bik1, stronger effect = lower value",1.1 [resistant] (active)
same,normalized growth,"S. cerevisiae deletion strains, locus YDL035C, strain GPR1, stronger effect = lower value",0.98
same,normalized growth,"S. cerevisiae deletion strains, locus YDL074C, strain BRE1, stronger effect = lower value",0.914
same,normalized growth,"S. cerevisiae deletion strains, locus YDL101C, strain DUN1, stronger effect = lower value",0.983
same,normalized growth,"S. cerevisiae deletion strains, locus YDL134C, strain PPH21, stronger effect = lower value",0.95
same,normalized growth,"S. cerevisiae deletion strains, locus YDL185W, strain tfp1, stronger effect = lower value",1.09
same,normalized growth,"S. cerevisiae deletion strains, locus YDL192W, strain arf1, stronger effect = lower value",1.04
same,normalized growth,"S. cerevisiae deletion strains, locus YDR101C, strain arx1, stronger effect = lower value",1.13 [resistant] (active)
same,normalized growth,"S. cerevisiae deletion strains, locus YDR150W, strain NUM1, stronger effect = lower value",1
same,normalized growth,"S. cerevisiae deletion strains, locus YDR162C, strain NBP2, stronger effect = lower value",0.968
same,normalized growth,"S. cerevisiae deletion strains, locus YDR318W, strain mcm21, stronger effect = lower value",1.05
same,normalized growth,"S. cerevisiae deletion strains, locus YDR388W, stronger effect = lower value",1.03
same,normalized growth,"S. cerevisiae deletion strains, locus YDR502C, strain sam2, stronger effect = lower value",1.14 [resistant] (active)
same,normalized growth,"S. cerevisiae deletion strains, locus YEL061C, strain CIN8, stronger effect = lower value",0.979
same,normalized growth,"S. cerevisiae deletion strains, locus YER155C, strain BEM2, stronger effect = lower value",1.07
same,normalized growth,"S. cerevisiae deletion strains, locus YER167W, strain BCK2, stronger effect = lower value",0.993
same,normalized growth,"S. cerevisiae deletion strains, locus YGL078C, strain dbp3, stronger effect = lower value",1.07
same,normalized growth,"S. cerevisiae deletion strains, locus YGL086W, strain mad1, stronger effect = lower value",1
same,normalized growth,"S. cerevisiae deletion strains, locus YGL248W, strain PDE1, stronger effect = lower value",0.944
same,normalized growth,"S. cerevisiae deletion strains, locus YGR135W, strain pre9, stronger effect = lower value",1.07
same,normalized growth,"S. cerevisiae deletion strains, locus YGR229C, strain SMI1, stronger effect = lower value",0.858
same,normalized growth,"S. cerevisiae deletion strains, locus YGR252W, strain gcn5, stronger effect = lower value",0.981
same,normalized growth,"S. cerevisiae deletion strains, locus YHR030C, strain SLT2, stronger effect = lower value",0.958 and 0.966
same,normalized growth,"S. cerevisiae deletion strains, locus YHR079C, strain IRE1 (second series), stronger effect = lower value",0.987
same,normalized growth,"S. cerevisiae deletion strains, locus YHR079C, strain IRE1, stronger effect = lower value",0.967
same,normalized growth,"S. cerevisiae deletion strains, locus YHR094C, strain hxt1, stronger effect = lower value",1.18 [resistant] (active)
same,normalized growth,"S. cerevisiae deletion strains, locus YHR129C, strain ARP1, stronger effect = lower value",0.98
same,normalized growth,"S. cerevisiae deletion strains, locus YHR200W, strain rpn10, stronger effect = lower value",1.14 [resistant] (active)
same,normalized growth,"S. cerevisiae deletion strains, locus YIL066C, strain RNR3, stronger effect = lower value",0.94
same,normalized growth,"S. cerevisiae deletion strains, locus YIL073C, strain SPO22, stronger effect = lower value",0.945
same,normalized growth,"S. cerevisiae deletion strains, locus YIL125W, strain kgd1, stronger effect = lower value",1.05
same,normalized growth,"S. cerevisiae deletion strains, locus YIR030C, strain dcg1, stronger effect = lower value",1.12 [resistant] (active)
same,normalized growth,"S. cerevisiae deletion strains, locus YJL095W, strain BCK1, stronger effect = lower value",0.857 and 0.963
same,normalized growth,"S. cerevisiae deletion strains, locus YJL134W, strain LCB3, stronger effect = lower value",1.01
same,normalized growth,"S. cerevisiae deletion strains, locus YJL168C, strain set2, stronger effect = lower value",1.1 [resistant] (active)
same,normalized growth,"S. cerevisiae deletion strains, locus YJL187C, strain SWE1 (second series), stronger effect = lower value",0.954
same,normalized growth,"S. cerevisiae deletion strains, locus YJR043C, strain POL32, stronger effect = lower value",0.93
same,normalized growth,"S. cerevisiae deletion strains, locus YJR066W, strain TOR1, stronger effect = lower value",0.916
same,normalized growth,"S. cerevisiae deletion strains, locus YJR075W, strain HOC1, stronger effect = lower value",0.959
same,normalized growth,"S. cerevisiae deletion strains, locus YKL009W, strain mrt4, stronger effect = lower value",0.713 (active)
same,normalized growth,"S. cerevisiae deletion strains, locus YKL068W, stronger effect = lower value",1.02
same,normalized growth,"S. cerevisiae deletion strains, locus YKL085W, strain MDH1 (second series), stronger effect = lower value",1.03
same,normalized growth,"S. cerevisiae deletion strains, locus YKL085W, strain MDH1, stronger effect = lower value",1.03
same,normalized growth,"S. cerevisiae deletion strains, locus YKL190W, strain CNB1, stronger effect = lower value",1.01
same,normalized growth,"S. cerevisiae deletion strains, locus YKR001C, strain vps1, stronger effect = lower value",0.998
same,normalized growth,"S. cerevisiae deletion strains, locus YLR039C, strain RIC1, stronger effect = lower value",0.995
same,normalized growth,"S. cerevisiae deletion strains, locus YLR058C, strain SHM2, stronger effect = lower value",0.968
same,normalized growth,"S. cerevisiae deletion strains, locus YLR102C, strain apc9, stronger effect = lower value",1.03
same,normalized growth,"S. cerevisiae deletion strains, locus YLR113W, strain HOG1, stronger effect = lower value",0.983
same,normalized growth,"S. cerevisiae deletion strains, locus YLR262C, strain YPT6, stronger effect = lower value",1.06
same,normalized growth,"S. cerevisiae deletion strains, locus YLR268W, strain sec22, stronger effect = lower value",1.07
same,normalized growth,"S. cerevisiae deletion strains, locus YLR330W, strain CHS5, stronger effect = lower value",0.952
same,normalized growth,"S. cerevisiae deletion strains, locus YLR342W, strain FKS1 (second series), stronger effect = lower value",0.891
same,normalized growth,"S. cerevisiae deletion strains, locus YLR371W, strain rom2, stronger effect = lower value",1.11 [resistant] (active)
same,normalized growth,"S. cerevisiae deletion strains, locus YLR418C, strain cdc73, stronger effect = lower value",0.895
same,normalized growth,"S. cerevisiae deletion strains, locus YML016C, strain PPZ1, stronger effect = lower value",0.987
same,normalized growth,"S. cerevisiae deletion strains, locus YML032C, strain rad52, stronger effect = lower value",0.934
same,normalized growth,"S. cerevisiae deletion strains, locus YML124C, strain tub3, stronger effect = lower value",1.04
same,normalized growth,"S. cerevisiae deletion strains, locus YMR078C, strain ctf18, stronger effect = lower value",1.06
same,normalized growth,"S. cerevisiae deletion strains, locus YMR223W, strain ubp8, stronger effect = lower value",1.09
same,normalized growth,"S. cerevisiae deletion strains, locus YMR263W, strain SAP30, stronger effect = lower value",0.935
same,normalized growth,"S. cerevisiae deletion strains, locus YMR307W, strain GAS1, stronger effect = lower value",0.969
same,normalized growth,"S. cerevisiae deletion strains, locus YNL067W, strain RPL9B, stronger effect = lower value",0.946
same,normalized growth,"S. cerevisiae deletion strains, locus YNL128W, strain TEP1, stronger effect = lower value",0.99
same,normalized growth,"S. cerevisiae deletion strains, locus YNL183C, strain NPR1, stronger effect = lower value",0.96
same,normalized growth,"S. cerevisiae deletion strains, locus YNL233W, strain BNI4, stronger effect = lower value",0.889
same,normalized growth,"S. cerevisiae deletion strains, locus YNL250W, strain rad50, stronger effect = lower value",1.05
same,normalized growth,"S. cerevisiae deletion strains, locus YNL271C, strain bni1, stronger effect = lower value",1.17 [resistant] (active)
same,normalized growth,"S. cerevisiae deletion strains, locus YNL298W, strain CLA4, stronger effect = lower value",0.992
same,normalized growth,"S. cerevisiae deletion strains, locus YNL307C, strain MCK1, stronger effect = lower value",1.14 [resistant] (active)
same,normalized growth,"S. cerevisiae deletion strains, locus YNL322C, strain KRE1, stronger effect = lower value",0.999
same,normalized growth,"S. cerevisiae deletion strains, locus YNR052C, strain pop2, stronger effect = lower value",1.03
same,normalized growth,"S. cerevisiae deletion strains, locus YOL006C, strain TOP1, stronger effect = lower value",0.723
same,normalized growth,"S. cerevisiae deletion strains, locus YOL012C, strain htz1",0.822
same,normalized growth,"S. cerevisiae deletion strains, locus YOL147C, strain pex11, stronger effect = lower value",0.969
same,normalized growth,"S. cerevisiae deletion strains, locus YOR061W, strain CKA2, stronger effect = lower value",1
same,normalized growth,"S. cerevisiae deletion strains, locus YOR069W, strain VPS5, stronger effect = lower value",1
same,normalized growth,"S. cerevisiae deletion strains, locus YOR136W, strain idh2, stronger effect = lower value",1.18 [resistant] (active)
same,normalized growth,"S. cerevisiae deletion strains, locus YOR184W, strain ser1, stronger effect = lower value",1.14 [resistant] (active)
same,normalized growth,"S. cerevisiae deletion strains, locus YOR231W, strain MKK1, stronger effect = lower value",0.977
same,normalized growth,"S. cerevisiae deletion strains, locus YOR316C, strain cot1, stronger effect = lower value",1.12 [resistant] (active)
same,normalized growth,"S. cerevisiae deletion strains, locus YPL256C, strain CLN2, stronger effect = lower value",0.982
same,normalized growth,"S. cerevisiae deletion strains, locus YPR119W, strain clb2, stronger effect = lower value",1.11 [resistant] (active)
same,normalized growth,"S. cerevisiae deletion strains, locus YPR141C, strain kar3, stronger effect = lower value",1.07
same,normalized growth,"S. cerevisiae deletion strains, locus YPR163C, strain tif3, stronger effect = lower value",1.07
same,normalized growth,"S. cerevisiae deletion strains, locus YPR167C, strain met16, stronger effect = lower value",1.08 [resistant] (active)
same,normalized growth,"S. cerevisiae deletion strains, strain wtn01, stronger effect = lower value",1.09
same,normalized growth,"S. cerevisiae strains, strain wild type, stronger effect = lower value",0.972
